In the library only some 21% were active in any assay of this set; here they are far more common.
IL1B secr inh: inflammasome signaling inhibition, IL-1 beta readout; THP-1 LPS/ATP IL-1B secretion, AlphaLISA, 16 h; hits give low values; activity change, % at 57.5 µM; 360,000 compounds, 4.7% hits; in the data active = activity change below about -50%; inconclusive = mostly about -30% to -49%
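Secreted IL-1B measured by AlphaLISA bead assay after 16 h compound exposure of THP-1 cells; compounds (final up to 57.5 uM) added 1 h before LPS (250 ng/mL) and ATP (1.25 mM) stimulation; lower signal means less secretion.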
DT40 TDP1 no CPT: qHTS for Inhibitors of human tyrosyl-DNA phosphodiesterase 1 (TDP1): qHTS in cells in absence of CPT; DT40 Tdp1-/- hTDP1 cells, no CPT, ATP luminescence, 48 h; Potency, µM (highest dose often 46.2 µM), without a hit: at the top dose activity change, negative = growth inhibition, most hits filed as inhibitors; 420,000 compounds, 15% hits; AID 686978, 2013; note: potency is the fitted concentration of half-maximal effect; nearly all actives have a fitted effect of over 55% in size
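A cellular qHTS used chicken DT40 cells lacking endogenous Tdp1 but carrying stably transfected human TDP1. Compounds were applied without camptothecin, and cell growth kinetics were judged by ATP-dependent luminescence after ≥48 hr.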
DT40 TDP1 CPT: growth inhibition of DT40 Tdp1-/-;hTDP1 cells with camptothecin (screen for TDP1 inhibitors); Potency, µM (highest dose often 46.2 µM), for inactives: at the top dose activity change, negative = growth inhibition, actives largely listed as inhibitors; 420,000 compounds, 12% hits; chicken DT40 Tdp1-/-;hTDP1 cells + 20 nM CPT, ATP luminescence, 48 h; note: potency is the fitted concentration of half-maximal effect; nearly all actives have a fitted effect of over 55% in size
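Cell growth measured by CellTiter-Glo luminescence after a minimum 48 h, 37 C compound exposure with 20 nM CPT in Tdp1-knockout DT40 cells stably expressing hTDP1, seeded 400/well; qHTS titration format.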
ELG1 repair inh: inhibitors of ELG1-dependent DNA repair in HEK293T cells. Potency, µM (doses to about 46.1 µM), for the others: at the top dose activity change, negative = inhibition, actives largely listed as inhibitors. 330,000 compounds, 2.3% hits. HEK293T ELG1-luciferase reporter, luminescence, 16 h; DNA damage induced by 5-fluorouridine; note: potency is the fitted concentration of half-maximal effect; nearly all actives have a fitted effect of over 55% in size
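HEK293T cells expressing luciferase-tagged ELG1 (2,000/well) received 5-Fluorouridine plus compound or DMSO for 16 hr at 37 °C. Luciferase was read by ONE-Glo luminescence after 30 min at room temperature.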
Gal4-VP16 FLuc: inhibits Gal4-VP16 luciferase reporter, ROR gamma counter-screen; Drosophila S2 Gal4-VP16 UAS-luciferase, luminescence, 20 h; Potency, µM (titrated, usually from 53.6 µM), inactives show at the highest dose activity, negative = inhibition, most hits filed as inhibitors; 310,000 compounds, 3.5% hits; AID 2546;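 note: Gal4-VP16 expression switched on by copper sulfate through the metallothionein promoter; potency is the fitted concentration of half-maximal effect; nearly all actives have a fitted effect of over 50% in size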
RORgamma inh: ROR gamma (mouse) transcription inhibition; P51450; Drosophila S2 Gal4-RORgamma UAS-luciferase reporter, 20 h; Potency, µM (highest dose often 53.6 µM), without a hit: at the highest dose activity change, negative = inhibition, hits mostly inhibitors; 310,000 compounds, 5.4% hits; note: potency is the fitted concentration of half-maximal effect; nearly all actives have a fitted effect of over 60% in size
Target sequence (P51450 whole entry, looked up, the tested form may be a part): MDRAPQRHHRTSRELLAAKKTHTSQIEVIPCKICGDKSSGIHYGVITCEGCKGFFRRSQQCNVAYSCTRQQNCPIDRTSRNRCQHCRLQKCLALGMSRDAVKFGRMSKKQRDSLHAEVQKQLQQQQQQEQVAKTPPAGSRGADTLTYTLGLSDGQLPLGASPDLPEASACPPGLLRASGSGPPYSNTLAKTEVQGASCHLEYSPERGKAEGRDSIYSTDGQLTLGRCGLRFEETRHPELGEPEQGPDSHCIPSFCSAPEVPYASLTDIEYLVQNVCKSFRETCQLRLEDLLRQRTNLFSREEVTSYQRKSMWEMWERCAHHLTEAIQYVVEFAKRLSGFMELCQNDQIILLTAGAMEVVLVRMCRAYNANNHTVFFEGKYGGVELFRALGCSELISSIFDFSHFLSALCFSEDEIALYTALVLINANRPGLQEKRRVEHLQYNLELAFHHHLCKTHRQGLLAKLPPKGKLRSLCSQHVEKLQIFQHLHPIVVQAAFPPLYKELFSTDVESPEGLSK
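Stably transfected Drosophila Schneider cells are the test system, with ROR gamma fused to Gal4 and luciferase under UAS control; luminescence is read after 20 hr of 700 uM copper sulfate induction at ambient temperature.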
* = called active by the depositor; ? = inconclusive; / = no result given; [ ] = remark or other dose. Unless noted, calls come from the whole dose curve; as a rule, active = well fitted curve in the direction sought with a large enough effect; inconclusive = small, poorly fitted or top-dose-only effect, or another doubt; inactive = no such curve, though single readings can be large; an effect the other way counts as inactive or inconclusive. % is set by controls: 0 for no effect and ±100 for the full control effect.

SMILES | IL1B secr inh | DT40 TDP1 no CPT | DT40 TDP1 CPT | ELG1 repair inh | Gal4-VP16 FLuc | RORgamma inh
COC(=O)[C@@H](NC(=O)O[C@@H]1C(=O)c2cc(OC)ccc2O[C@H]1c1ccc(OC)c(Br)c1)C(C)C | / | / | / | / | 1% | 14%
Cc1cc(NC(=O)CSc2ncnc3c2cnn3-c2cccc(Cl)c2)no1 | 2 | ? | -2% | 4% | -12% | -13%
Cn1cnc2c(N/N=C/c3cccs3)ncnc21 | -91* | ? | ? | ? | ? | -28%
Cc1cc(/C=C(/C#N)c2nc3ccccc3[nH]2)c(C)n1-c1cccc([N+](=O)[O-])c1 | -62* | 13µM* | 16µM* | 15µM* | -16% | -33%
O=C(NCC1CC1)c1ccccc1Cl | -24 | 19% | -10% | -1% | 11% | 0%
CN1CCN(Cc2nnc(-c3ccccc3)o2)CC1 | 13 | 2% | 3% | 13% | 18% | -1%
O=C1C(=Cc2ccccc2Cl)CCc2ccccc21 | ? | ? | -74% | / | / | /
O=C(Nc1cccc(C(=O)N2CCN(Cc3ccccc3)CC2)c1)c1ccccc1 | -19 | ? | ? | 21µM* | -14% | ?
COc1ccc(C(=O)OC(C)C(=O)NC(C)CCc2ccccc2)c(OC)c1 (stereo unspecified) | -8 | ? | -18% | ? | 2% | 28%
CC(C)[C@H](NC(=O)c1ccccc1F)C(=O)OCC(=O)Nc1sccc1C(N)=O | 29 | 12µM* | ? | ? | / | /
Cc1ccc(NC(=O)C2(S(=O)(=O)c3ccc(C)cc3)CC2)cc1 | -11 | ? | -17% | -14% | ? | -16%
CCOc1cc(C(=O)Nc2cccc3cccnc23)cc(OCC)c1OCC | / | -102% | ? | / | / | /
CCc1ccc(C(=O)CCC2CCCCC2=O)cc1 (stereo unspecified) | -4 | 16µM* | ? | ? | -15% | -2%
O=C(Cc1ccc(Cl)cc1)Nc1ccc(N2CCN(C(=O)c3ccco3)CC2)cc1 | -11 | ? | ? | ? | 5% | 17%
CCc1nc2ccccc2n1CCCCOc1ccc(C)cc1 | / | 8.2µM* | ? | / | / | /
CC(C)(C)OC(=O)N1CCC(c2c(C(=O)N3CCN(C4CCCCC4)CC3)cnn2-c2cccc(Cl)c2)CC1 | / | 23µM* | 16µM* | / | / | /
CC1Cc2cc(S(=O)(=O)N3CCCCC3)ccc2N1C(=O)C1CCC1 (stereo unspecified) | -7 | ? | 21µM* | -18% | 8% | 20%
COc1cc(/C=C2\C(=N)N3N=C(C)SC3=NC2=O)cc(Cl)c1OCCOc1ccc(NC(C)=O)cc1 | 12 | 19% | -3% | 3% | 9% | -23%
C(=C\c1ccccc1)/CN1CCN(C(c2cc3ccccc3o2)c2nnnn2-c2ccc3c(c2)OCCO3)CC1 (stereo unspecified) | -13 | 15µM* | 13µM* | / | / | /
CN(Cc1ccccc1Cl)C(=O)c1cc2ccccc2o1 | -22 | ? | ? | 12% | 27% | -19%
O=C(Nc1ncc(Cc2ccccc2Cl)s1)c1ccc2c(c1)CC(c1ccccc1)OC2=O (stereo unspecified) | / | -28% | -22% | / | / | /
CC(=O)C1=C(O)C(=O)N(c2ccccn2)C1c1ccccc1[N+](=O)[O-] (stereo unspecified) | 43 | 16µM* | ? | -1% | -11% | -36%
Fc1ccc2[nH]c3c(Cl)ncnc3c2c1 | -96* | -19% | -3% | 21% | -12% | -16%
CC(C)c1ccc(NC(=O)C(NS(=O)(=O)c2ccc3c(c2)CCC(=O)N3)c2ccccc2)cc1 (stereo unspecified) | / | ? | 21µM* | / | / | /
Cc1oc2ccc(O)cc2c1C(=O)c1ccc(Cl)cc1 | 11 | ? | -22% | 12% | -5% | 32%
SMILES | IL1B secr inh | DT40 TDP1 no CPT | DT40 TDP1 CPT | ELG1 repair inh | Gal4-VP16 FLuc | RORgamma inh
Cn1c(SCCOc2ccccc2)nnc1-c1ccc(NC(=O)CCc2ccccc2)cc1 | / | -11% | 2% | / | / | /
Cc1cccc(NC(=S)NCc2ccc3c(c2)OCO3)c1C | -11 | -15% | -11% | 4% | 13µM* | 5µM*
O=C(Cn1c(=O)oc2ccccc21)Nc1ccc(F)cc1 | -1 | -5% | -14% | 10% | 0% | 4%
Cc1ccccc1NC(=S)NCCc1c[nH]c2ccccc12 | -9 | ? | -13% | -20% | 11µM* | 7.9µM*
CCN1C(=O)[C@H]2[C@H]3[C@H](O)[C@H](O)C/C(=N/OC[C@@H](C)[C@H](OCc4ccccc4)C(C)C)[C@@H]3CC[C@@H]2C1=O | / | / | / | / | -7%[10 µM] | -20%[10 µM]
COC(=O)C[C@@H]1CC[C@@H](NS(=O)(=O)c2ccccc2OC)[C@@H](CO)O1 | 30 | 30% | -10% | / | / | /
COc1cc(/C=C(\C#N)c2nc3ccccc3[nH]2)ccc1Oc1ccc([N+](=O)[O-])cn1 | ? | 21µM* | 12µM* | 0% | 3% | 37%
NC(Cc1ccc(Cl)cc1)c1csc(NC(=O)Nc2ccccc2-c2ccccc2)n1 (stereo unspecified) | ? | 12µM* | 13µM* | / | / | /
OCC1(Cc2ccccc2)CCCN(Cc2c[nH]c3ccccc23)C1 (stereo unspecified) | -65* | 18µM* | 12µM* | 9% | -8% | 0%
CCCCc1ccc(-n2nc3cc(C)c(NC(=O)Cc4ccccc4)cc3n2)cc1 | / | -15% | -27% | / | / | /
Cc1cc(=O)[nH]c(N/N=C/c2ccccn2)n1 | 89 | 4.6µM* | 3.7µM* | ? | -8% | ?
CC(=O)NCCNC(=O)c1ccc(Sc2ccccc2)c([N+](=O)[O-])c1 | 26 | -19% | -14% | 6% | -1%[10 µM] | ?
CN(C(=S)NC(=O)c1ccc(Cl)cc1)C1CCCCC1 | 20 | ? | ? | ? | 0.79µM* | 0.32µM*
Cc1cccc(NC(=O)c2cc(-c3ccco3)nc3ccccc23)n1 | 5 | 18µM* | 21µM* | ? | 5% | -5%
COC(=O)C(C(=O)OC)C(C[N+](=O)[O-])c1ccc(OC)c(OC)c1 (stereo unspecified) | 53 | ? | -24% | 20% | -4% | 1%
COCCCNC(=O)CCn1c(=O)c2ccccc2n(CC(=O)Nc2cc(Cl)ccc2C)c1=O | 12 | -19% | 0% | 0% | 1% | -11%
CC(C)Sc1cc(N2CCOCC2)nc(-c2ccccc2)n1 | ? | 16µM* | 23µM* | 0% | -4% | 1%
Cc1ccc(OC(C)C(=O)N(C)c2ccccc2)c([N+](=O)[O-])n1 (stereo unspecified) | 42 | 11% | 15% | 10% | / | /
COc1cccc(/C=N/NC(=O)CNC(=O)c2cccnc2)c1O | 128 | 7.3µM* | -103% | ? | -24% | 18µM*
